The values that follow come from PubChem BioAssay (NCATS).

Inconclusive results are not listed. Values without a mark were called inactive. Active and inactive are the calls of the source. Calls come from the whole dose curve; as a rule, active = well fitted cell-killing curve with a large enough effect; inconclusive = small, poorly fitted or top-dose-only effect, or effect the other way; inactive = no such curve, though single readings can be large or run the other way.
Potency is the fitted concentration of half-maximal effect.

The nature of this test: Quantitative High-Throughput drug screen in 47 multiple myeloma cell lines against the NCATS MIPE library collection: U266_ATCC cell viability assay (AID 1919864). Note: nearly all actives have a fitted effect of over 35% in size. The conditions noted are these: U266 myeloma viability, CellTiter-Glo ATP luminescence, 48 h; series mostly up to 45.8 µM; viability (% of DMSO control): at the top concentration. Summed up:
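500 cells/well per myeloma line exposed to pinned MIPE 4.0 compounds for 48 h at 37 °C, 5% CO2. Viability read as ATP by CellTiter-Glo luminescence, normalised to DMSO-only (100%) and media-only (0%) wells.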
On to `CCCn1c(=O)c2[nH]c(-c3cnn(Cc4cccc(C(F)(F)F)c4)c3)nc2n(CC)c1=O`, for which the “viability (% of DMSO control)” value was 163%.

For `O=C(C=Cc1cccnc1)NCCCCC1CCN(C(=O)c2ccccc2)CC1`, the Potency is 18.7 µM (active).

For `C[C@@H]1COC(Nc2ccc3ncnc(Nc4ccc(OCc5nccs5)c(Cl)c4)c3c2)=N1`, the Potency was 18.7 µM (active).

Regarding `CCOC(=O)C1=C(C)NC2=C(C(=O)CC(C)(C)C2)C1c1ccc(-c2ccccc2)cc1` (centres undefined), the Potency was 26.4 µM (active).

Take `C=CC(=O)Nc1cccc(Oc2nc(Nc3ccc(N4CCN(C)CC4)cc3OC)ncc2Cl)c1`: the Potency was 23.5 µM (active).

With `CN(C1CCc2c(c3ccccc3n2CC(=O)O)C1)S(=O)(=O)c1ccc(F)cc1` (centres undefined), the Potency is 18.7 µM (active).

Consider `C[C@]12CC[C@H](O)CC1=CCC1C2CC[C@]2(C)C(n3cnc4ccccc43)=CCC12` (some centres undefined), for which the “viability (% of DMSO control)” value was 121%.

For `Cc1ccc(S(=O)(=O)Nc2cc(Cl)ccc2C(=O)Nc2nc(-c3ccccc3)cs2)cc1`, the Potency was 20.9 µM (active).

Consider `CCCCN1CCC(CNC(=O)c2c3n(c4ccccc24)CCCO3)CC1`, for which the Potency is 4.69 µM (active).

In the case of `CNC(=O)CN1CCC(Oc2cc3c(Nc4cccc(Cl)c4F)ncnc3cc2OC)CC1`, the “viability (% of DMSO control)” value is 105%.

In the case of `COc1ccc(CC2c3cc(OC)c(OC)cc3CC[N+]2(C)CCC(=O)OCCCCCOC(=O)CC[N+]2(C)CCc3cc(OC)c(OC)cc3C2Cc2ccc(OC)c(OC)c2)cc1OC` (centres undefined), the viability (% of DMSO control) was 135% [at 5.15 µM].

`CCN1CCN(Cc2ccc(-c3cc4c(N[C@H](C)c5ccccc5)ncnc4[nH]3)cc2)CC1`: the Potency is 0.166 µM (active).

With `Cc1c(Cn2c(C)nc3c(C(=O)O)cc(N4CCOCC4)cc32)cccc1C(F)(F)F`, the “viability (% of DMSO control)” value was 110%.

Regarding `NCC(=O)Nc1ccc(-n2nc(C(F)(F)F)cc2-c2ccc3c(ccc4ccccc43)c2)cc1`, the Potency was 20.9 µM (active).

With `COc1ccc(C=Cc2cc(OC)c(OC)c(OC)c2)cc1O`, the “viability (% of DMSO control)” value is 42.3%.

Regarding `CNC(=O)c1ccc(-c2cnc3ncc(Cc4ccc5ncccc5c4)n3n2)cc1F`, the “viability (% of DMSO control)” value was 122%.

For the molecule `NC(=O)c1cccc2cn(-c3ccc([C@@H]4CCCNC4)cc3)nc12`, the “viability (% of DMSO control)” value was 112%.

Turning to `Nc1ccc(C(=O)c2cc3c(ccc4ccccc43)[nH]2)cc1`, the Potency was 14.8 µM (active).

`Cc1nc2ccc(CN(C)c3ccc(C(=O)N[C@@H](CCC(=O)O)C(=O)O)s3)cc2c(=O)[nH]1`: the Potency was 11.8 µM (active).
